An excerpt weighted towards active compounds, which were near 4.8% of everything screened.
TGFb SMAD3 inh: TGF-b pathway inhibition; HepG2 CAGA-GFP TGF-b/SMAD3 reporter, GFP fluorescence, 18 h; TGF-beta stimulated, 500 pg/mL final; AID 588855; actives 1.2% (n = 410,000); Potency, µM (doses to about 46.1 µM), for inactives: at the top dose activity, negative = inhibition, usual class: inhibitors; also: potency is read from the fitted curve at half-maximal effect; % is scaled to controls: 0 for no effect and ±100 for the full control effect; nearly all actives have a fitted effect of over 65% in size
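Smad-responsive CAGA-GFP expression was quantified in HEPG2 cells exposed to compounds and 500 pg/mL final TGF-beta for 18 h at 37 degrees C; unstimulated wells defined full inhibition.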
DRD3 antagonist: antagonists of human D3 dopamine receptor | actives 2.5% (n = 360,000) | D3R cells, DiscoveRx beta-arrestin luminescence, antagonist mode; stronger effect = lower value | P35462 | max response, negative = inhibition, % | AID 652054; in the data active = max response below about -50%; inconclusive = no clear call, values can overlap the other calls; also: % is scaled to controls: 0 for no effect and ±100 for the full control effect
Target sequence (P35462 whole entry, looked up): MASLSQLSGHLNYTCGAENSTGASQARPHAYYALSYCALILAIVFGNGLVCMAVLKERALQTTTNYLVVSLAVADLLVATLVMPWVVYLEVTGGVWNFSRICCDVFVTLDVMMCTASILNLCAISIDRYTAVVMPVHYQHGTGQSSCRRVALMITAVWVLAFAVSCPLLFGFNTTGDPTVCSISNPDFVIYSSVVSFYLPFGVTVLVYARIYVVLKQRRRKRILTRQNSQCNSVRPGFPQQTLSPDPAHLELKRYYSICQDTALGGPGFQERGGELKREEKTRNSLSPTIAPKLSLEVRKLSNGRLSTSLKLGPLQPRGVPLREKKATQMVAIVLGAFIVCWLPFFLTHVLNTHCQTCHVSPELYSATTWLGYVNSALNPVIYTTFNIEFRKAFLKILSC
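Cells plated overnight at 1500 cells/well, then exposed to library compounds with dopamine controls for 90 minutes at 37 degrees C. DiscoveRx reagent added for 30–60 minutes at room temperature; luminescence read, quantitative HTS format.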
ATXN viability: cell viability loss in ATXN counter-screen; S2 cells (HEK-293 line with an ATXN2-luciferase reporter) viability, CellTiter-Fluor protease fluorescence, 24 h; Potency, µM (top dose mostly 56.7 µM), most hits filed as cytotoxic; actives 0.49% (n = 400,000); AID 651635; also: potency is read from the fitted curve at half-maximal effect; nearly all actives have a fitted effect of over 40% in size
HepG2 tox: counter-screen for TGF-b inhibitors: cytotoxicity in HepG2 cells | HepG2 CAGA-GFP viability, ATP luminescence, 18 h | Potency, µM (titrated, usually from 46.1 µM), without a hit: top-dose activity change, negative = cytotoxicity, actives largely listed as cytotoxic | AID 588856 | actives 0.76% (n = 410,000); also: potency is read from the fitted curve at half-maximal effect
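HepG2 CAGA-GFP cells (1000/well, DMEM with 1% FBS) received compound, then TGF-beta at 500 pg/mL final, and were incubated 18 hours at 37 degrees C. Viability was read by CellTiter-Glo luminescence. Media-only wells were set as complete cell-killing and DMSO as no toxicity.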
ATXN2 expr inh: reduces ATXN2 reporter expression in HEK-293 cells; actives 0.72% (n = 360,000); HEK-293 ATXN2-luciferase reporter, luminescence, 24 h; AID 1745845; Potency, µM (highest dose often 57 µM), without a hit: at the highest dose activity change, negative = inhibition, usual class: inhibitors; also: potency is read from the fitted curve at half-maximal effect; % is scaled to controls: 0 for no effect and ±100 for the full control effect; nearly all actives have a fitted effect of over 55% in size
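qHTS (up to 57 uM final) was run with 24 h compound exposure of reporter cells at 37 °C. Each well was multiplexed: SteadyGlo luminescence measured ATXN2-luciferase expression after a fluorogenic Gly-Phe-AFC viability readout (25 uM final).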
D3 ag: activates the human D3 dopamine receptor. P35462. max activation, %. D3R DiscoveRx beta-arrestin cells, luminescence, 90 min. AID 652048. actives 0.58% (n = 410,000); in the data active = max activation above about 30%; also: 0% is about no effect
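Agonist mode: compounds and dopamine controls were applied to plated cells for 90 min at 37 degrees C after an overnight attachment at 1500 cells/well. Luminescent read-out followed 30 - 60 minutes at room temperature with DiscoveRx detection reagent.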
* hit, by the source's call. Unless noted, calls follow the shape of the dose curve; as a rule, active = well fitted curve in the direction sought with a large enough effect; inconclusive = small, poorly fitted or top-dose-only effect, or another doubt; inactive = no such curve, though single readings can be large; an effect the other way counts as inactive or inconclusive.

For Cc1ccc2c(c1)C(=O)C(=O)N2Cc1ccc(OC(C)C)cc1 the results were TGFb SMAD3 inh 10µM*, ATXN viability inconclusive, HepG2 tox -48%, ATXN2 expr inh inconclusive and D3 ag -27.
For COc1cc2c(cc1OC)CN(CCOc1ccc(Br)cc1)CC2 the results were TGFb SMAD3 inh -15%, DRD3 antagonist -100*, ATXN viability inconclusive, HepG2 tox -22% and D3 ag -2.
For Cc1ccc(N2C(=O)c3[nH]nc(-c4ccc(Cl)cc4)c3C2c2ccc(F)cc2)cc1 (stereo unspecified) the results were TGFb SMAD3 inh inconclusive, HepG2 tox 11µM*, ATXN2 expr inh inconclusive and D3 ag 5.
`Cc1coc2cc3oc(=O)c(CCC(=O)NCCCN4CCOCC4)c(C)c3cc12` gave TGFb SMAD3 inh 16%, DRD3 antagonist 12, ATXN viability inactive, HepG2 tox -2%, ATXN2 expr inh 2% and D3 ag 11.
CCC(C)n1ncn(-c2ccc(N3CCN(c4ccc(OC[C@H]5CO[C@](Cn6cncn6)(c6ccc(Cl)cc6Cl)O5)cc4)CC3)cc2)c1=O (stereo partly specified) was read as ATXN viability inactive, ATXN2 expr inh inconclusive and D3 ag 7.
`Nc1ccccc1O` gave TGFb SMAD3 inh inconclusive, DRD3 antagonist 4, ATXN viability inactive, HepG2 tox 16µM*, ATXN2 expr inh -3% and D3 ag 7.
`C=CCN1CC[C@@H](O)C(=C)S1(=O)=O` gave TGFb SMAD3 inh -7% and HepG2 tox -11%.
O=C(CCN1CCN(CCO)CC1)Nc1ccc(F)c(F)c1 was read as TGFb SMAD3 inh 5%, DRD3 antagonist 12, ATXN viability inactive, HepG2 tox 2%, ATXN2 expr inh 2% and D3 ag 14.
For FC(F)(F)c1cccc(Nc2nc(N3CCCC3)nc(N3CCCC3)n2)c1 the results were TGFb SMAD3 inh -10%, DRD3 antagonist 11, ATXN viability inconclusive, HepG2 tox -21%, ATXN2 expr inh 10% and D3 ag 0.
For CCC(O)CNC(=O)c1cnn(-c2ncc3c(n2)-c2ccccc2CCC3)c1C1CC1 (stereo unspecified) the results were ATXN viability inactive.
CCc1cccc(NC(=O)Cn2c(=O)n(CCc3ccc(OC)c(OC)c3)c(=O)c3ccccc32)c1 was read as TGFb SMAD3 inh -8%, ATXN viability inactive, HepG2 tox -6%, ATXN2 expr inh -3% and D3 ag -6.
O=C(CN1CCCCCC1)Nc1cccc([N+](=O)[O-])c1 was read as TGFb SMAD3 inh -17%, DRD3 antagonist -83*, ATXN viability inactive, HepG2 tox -48% and D3 ag -7.
`CC(C)c1ccc(Nc2nc(N3CCOCC3)nc(N3CCOCC3)n2)cc1` gave TGFb SMAD3 inh 8%, DRD3 antagonist -74*, ATXN viability inactive, HepG2 tox 3% and D3 ag -10.
Cc1[nH]c2ccccc2c1C(=O)CCl was read as TGFb SMAD3 inh inconclusive, DRD3 antagonist 0, ATXN viability 11µM*, HepG2 tox -5% and D3 ag 1.
`CCOn1c(=O)c(-c2cccc3ccccc23)[n+]([O-])c2ccccc21` gave TGFb SMAD3 inh -1%, DRD3 antagonist 8, ATXN viability inconclusive, HepG2 tox 0%, ATXN2 expr inh inconclusive and D3 ag 5.
`Cc1ccc(NS(=O)(=O)c2ccc3nc(-c4ccccc4)[nH]c3c2)cc1Cl` gave TGFb SMAD3 inh inconclusive, ATXN viability inconclusive, HepG2 tox 16µM*, ATXN2 expr inh inconclusive and D3 ag -6.
CC(=O)c1cccc(NC(=O)CC(c2ccc(C)cc2)N2Cc3ccccc3C2=O)c1 (stereo unspecified) was read as TGFb SMAD3 inh -10%, ATXN viability inactive, HepG2 tox -16%, ATXN2 expr inh -13% and D3 ag -4.
O=C(Nc1ccccn1)c1cc2ccccc2o1 was read as TGFb SMAD3 inh 0%, DRD3 antagonist 10, ATXN viability inactive, HepG2 tox 7.9µM*, ATXN2 expr inh 16µM* and D3 ag -7.
For CC(C)c1ccc(NC(=O)CN2C(=O)COc3ccc(S(=O)(=O)N4CCCCC4)cc32)cc1 the results were TGFb SMAD3 inh -6%, HepG2 tox -13% and D3 ag -12.
For COc1ccc(CCC(C)Nc2ccccc2F)cc1 (stereo unspecified) the results were TGFb SMAD3 inh -8%, DRD3 antagonist -10, ATXN viability inactive, HepG2 tox -19%, ATXN2 expr inh -12% and D3 ag -4.
For CCc1ccccc1NC(=O)c1ccc(Cn2nc(N3CCN(c4ccccc4)CC3)ccc2=O)o1 the results were TGFb SMAD3 inh inconclusive, ATXN viability inconclusive, HepG2 tox -30%, ATXN2 expr inh 20µM* and D3 ag -5.
`O=C(O)c1ccc(NC2=C/C(=N/S(=O)(=O)c3cccs3)c3ccccc3C2=O)cc1` gave TGFb SMAD3 inh 14µM*, DRD3 antagonist -84*, HepG2 tox -108% and D3 ag -21.
Screening Cc1nc2scc(C)n2c(=O)c1S(=O)(=O)Nc1ccc(F)cc1 returned TGFb SMAD3 inh 5%, DRD3 antagonist -14, ATXN viability inactive, HepG2 tox 0%, ATXN2 expr inh -2% and D3 ag 7.
COc1cccc(OCC(=O)Nc2cc(Cl)ccc2Oc2ccccc2)c1 was read as TGFb SMAD3 inh -1%, DRD3 antagonist 36, ATXN viability inconclusive, HepG2 tox -13%, ATXN2 expr inh 28µM* and D3 ag 14.
For COc1ccc(CCNc2ccncn2)cc1OC the results were TGFb SMAD3 inh 7%, DRD3 antagonist 26, ATXN viability inactive, HepG2 tox -4%, ATXN2 expr inh -3% and D3 ag 31*.
O=[N+]([O-])c1cc(CN2CCOCC2)c2cccnc2c1O was read as TGFb SMAD3 inh -26%, DRD3 antagonist -1, ATXN viability inconclusive, HepG2 tox -6%, ATXN2 expr inh -30% and D3 ag 6.
